Rows were chosen to be rich in hits. Some 2.2% of all compounds tested hit in one or more screens of this group.
IEC-6 tox – counter-screen for KLF5 inhibitors: cytotoxicity in IEC-6 cells. IEC-6 cytotoxicity, luminescence viability. 290,000 compounds, 0.78% hits. AID 1825. inhibition, % at 5 µM; in the data active means inhibition above about 22%
aSyn UTR inh – 5' untranslated region of α-synuclein, MLPCN primary screen. 300,000 compounds, 0.82% hits. inhibition, % (tested at 7.5 µM). alpha-synuclein 5'UTR reporter, inhibitor activity; in the data active means inhibition above about 60%; inconclusive means no clear call, values can overlap the other calls;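 further: H4 neuroglioblastoma cells stably carrying SNCA 5'UTR luciferase fusion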
APP 5UTR inh – APP translation inhibition; SH-SY5Y APP 5'UTR-luciferase reporter, luminescence; inhibition, % at 2 µM; 190,000 compounds, 0.82% hits; AID 1285;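 active means inhibition above a set limit, derived from the sample mean plus 3 SD, cut at about 45% in these data; inconclusive means one replicate passes the limit while the other fails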
BaF3 parental – reduces parental Ba/F3 cell viability, JAK2V617F counter-screen; CellTiter-Glo ATP luminescence; 220,000 compounds, 1.1% hits; inhibition, % at 5.6 µM;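 active means inhibition above a per-campaign cutoff, the mean inhibition of all tested compounds plus 3 SD, cut at about 27% in these data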
KLF5 inh – inhibitors of KLF5 expression | AID 1700 | 290,000 compounds, 0.23% hits | DLD-1 KLF5 promoter-luciferase reporter, luminescence | inhibition, % at 5 µM;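 active means inhibition above a per-plate limit of that plate's mean compound inhibition plus 3 SD, cut at about 60% in these data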;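 further: higher means less KLF5 promoter-driven luciferase light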
Ba/F3 V617F tox – reduce viability of Ba/F3 cells dependent on JAK2V617F; Ba/F3 EpoR-JAK2V617F viability, ATP luminescence; 220,000 compounds, 1.1% hits; inhibition, % at 5.6 µM; AID 1446;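 active means inhibition above the campaign mean plus 3 SD over all tested compounds, cut at about 24% in these data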;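 further: cytokine-independent growth of Ba/F3 cells driven by EpoR plus mutant JAK2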
Numbers stand for hits; 0 = inactive; ? = inconclusive; - = no result given.

SMILES | IEC-6 tox | aSyn UTR inh | APP 5UTR inh | BaF3 parental | KLF5 inh | Ba/F3 V617F tox
Nc1ccc(C(=O)N/N=C/c2cn(Cc3ccccc3F)c3ccccc23)cc1 | 0 | 72.4 | - | - | 0 | -
COc1ccc(CN(CC2CCC(C(=O)O)CC2)C(=S)Nc2cc(Cl)ccc2OC)cc1 (stereo unspecified) | 0 | 0 | 0 | 0 | 0 | 0
Cc1ccc(S(=O)(=O)NCC(c2ccccc2)N2CCN(c3ccc(F)cc3)CC2)cc1 (stereo unspecified) | 0 | 0 | - | - | 0 | -
CCN(c1ccccc1)S(=O)(=O)c1ccc(C(=O)N(CCCN(C)C)c2nc3c(C)cccc3s2)cc1 | 0 | 0 | - | - | 0 | -
COc1ccc(OC)c(-c2csc(NC(=O)c3ccc(OCC4CCCO4)cc3)n2)c1 (stereo unspecified) | 0 | 0 | 0 | 30 | 0 | 0
O=C(CCc1ccncc1)NC1CCCc2c1cnn2-c1cc(F)cc(F)c1 (stereo unspecified) | 0 | 78.7 | - | - | 0 | -
CCOC(=O)c1c(C)[nH]c(C(=O)COC(=O)/C=C/c2ccc(OC(F)F)cc2)c1C | 0 | 0 | 0 | 65.5 | 0 | 0
FC(F)(F)c1cccc(-n2c(Cn3nnc4ccccc43)n[nH]c2=S)c1 | 0 | 0 | - | 0 | 0 | 0
CC1=CC(=C2C(=O)c3ccccc3C2=O)C=C(C)N1C | 0 | 0 | 0 | 0 | 0 | 0
CCCCCCCC#Cc1ccccc1/C=N/S(=O)c1ccc(C)cc1 (stereo unspecified) | 0 | - | 0 | 38.0 | 0 | 0
Cc1nc([N+](=O)[O-])c(Br)n1CC(=O)c1cccc([N+](=O)[O-])c1 | 0 | 0 | 0 | 0 | 0 | 0
O=C(NCCCCc1ccccc1)c1ccccc1Br | - | 0 | - | - | - | -
CCOP(=O)(/C(C#N)=C(\C)O)c1ccccc1 (stereo unspecified) | 0 | 0 | 0 | 81.3 | 0 | 0
O=C(N/N=C\c1cc(Cl)ccc1O)c1ccc(S(=O)(=O)N2CCCCC2)cc1 | 0 | 113 | 73 | 0 | 0 | 0
Cc1ccc(CCNC(=O)c2sc3nc4n(c(=O)c3c2C)CCC4)cc1 | 0 | 0 | - | - | 0 | -
CCC1S/C(=C(\C#N)C(=O)NCc2ccco2)N(c2ccc(F)cc2)C1=O (stereo unspecified) | 0 | 0 | 0 | 32.8 | 0 | 0
Cc1nc2sc(-c3ccccc3)cc2c(=O)n1N | 0 | 75 | - | 0 | 0 | 0
CN1CCN(c2ccc(NC(=O)c3ccc4ccccc4c3)cc2)CC1 | 0 | 85.3 | - | - | 0 | -
Cc1cc(C)cc(NC(=O)Nc2ccc(-n3ccc(C(F)(F)F)n3)cc2)c1 | 0 | 0 | - | 0 | 0 | 0
COCCn1c(C)cc(C2=NNC(=NC3CC3)SC2)c1C | 0 | 112.1 | 87.7 | 0 | 79.5 | 0
Cc1ccc2nc(C)c(C(=O)NN=C3CCCCCC3)n2c1 | 0 | 0 | 83.9 | 0 | 0 | 0
C/C(=C\C(=O)c1ccc(Cl)cc1)Nc1ccc(N2CCOCC2)cc1 | 0 | 0 | 0 | 28 | 0 | 33
O=C(O)C1CCN(Cc2cccnc2)CC1 | 0 | 0 | 0 | 0 | 0 | 0
O=C(c1ccccc1)c1cc(Cl)ccc1N1C(=O)C=CC1=O | 0 | - | 80 | 0 | 0 | 0
Cc1nc2ccc(NS(=O)(=O)c3ccc4c(c3)OCCO4)cc2s1 | 0 | 0 | 0 | 53.1 | 0 | 42.0
SMILES | IEC-6 tox | aSyn UTR inh | APP 5UTR inh | BaF3 parental | KLF5 inh | Ba/F3 V617F tox
CCC(C)NC(=O)C1CCCN1S(=O)(=O)c1ccc(Cl)cc1 (stereo unspecified) | 0 | 0 | 0 | 0 | 0 | 0
O=C(CN1CCN(S(=O)(=O)/C=C/c2ccccc2)CC1)NCC(F)(F)F | 0 | 0 | - | - | 0 | -
Cc1cccc(C)c1NC(=O)NCc1ccco1 | 0 | 0 | - | 0 | 0 | 0
N#CC(c1cccc(Cl)c1)c1ccc2c(C(F)(F)F)cc(C(F)(F)F)nc2n1 (stereo unspecified) | 0 | 97.0 | 0 | 0 | 0 | 0
COc1ccc(/C=N/Nc2cc(C)nc3ccc(Br)cc23)cc1 | 0 | 99.9 | - | - | 0 | -
CCn1ccc(=N)cc1 | 0 | 0 | 0 | 0 | 0 | 0
CC(C)(C)c1ccc(C(=O)Nc2ccc(CC(=O)O)cc2)o1 | 0 | 110.7 | - | 0 | 0 | 0
Cc1cccc(Nc2c3c(nc4ccccc24)CCC3)c1 | 0 | 0 | - | 0 | 0 | 0
O=C1CC(=O)N(CCc2ccccc2)C(=O)N1CCc1ccccc1 | 0 | 0 | 0 | 0 | 0 | 0
COC(=O)Cc1c(C)c2ccc(OCc3nn[nH]n3)cc2oc1=O | 0 | 0 | 78.0 | 0 | 0 | 0
OCCNc1nnc(-c2ccccc2)c(-c2ccccc2)n1 | - | 0 | - | - | - | -
O=C(Nc1ccccn1)c1csc2c1CCCC2 | 0 | 0 | 0 | 0 | 0 | 0
O=C(CNCc1cccs1)Nc1ccc(N2CCCCCC2)cc1 | 0 | 0 | 0 | 0 | 0 | 0
Cc1ccc(Cl)cc1N1CCN(C(=O)CN(c2ccccc2)S(=O)(=O)N(C)C)CC1 | 0 | 0 | 0 | 0 | 0 | 0
CCC(CO)[n+]1c(C)cc(/C=C2\Sc3ccccc3N2Cc2ccccc2)cc1C (stereo unspecified) | 0 | - | 0 | 61 | 0 | 68
CCCOc1ccccc1C1C(C(=O)OC)=CN(C(C)C)C=C1C(=O)OC | 0 | 0 | 0 | 0 | 0 | 0
CS(=O)(=O)c1ccc(Oc2ccc(-c3nnco3)cc2)c([N+](=O)[O-])c1 | 0 | 0 | - | - | 0 | -
CCN(c1ccc(NC(=O)COC(=O)CCc2cc(OC)c(OC)c(OC)c2)cc1)C(C)C | 0 | 0 | 0 | 80 | 0 | 0
CCCC1=[N+](CC(=O)c2ccccc2)CCn2c(C)ccc21 | 0 | 0 | 0 | 27 | 0 | 32
CC(C)=CCC/C(C)=C/CCC(C)NCCN1CCNCC1 (stereo unspecified) | 34 | 0 | 0 | 0 | 0 | 0
CCOc1ccc(C(O)(CCC(C)C)C(CN2CCOCC2)c2ccccc2)cc1 (stereo unspecified) | 0 | 0 | - | - | 0 | -
COc1ccccc1Oc1nc([N+](=O)[O-])nn1CC(N)=O | 0 | 0 | 0 | 0 | 0 | 0
COc1ccc(-c2n(CC(=O)OC3CC(C)CCC3C(C)C)c3ccccc3[n+]2C)cc1 (stereo unspecified) | 0 | 101 | 0 | 89 | 0 | 100
CCn1cc(C(=O)NN)c(=O)c2cc(F)c(N3CCN(C)CC3)cc21 | 0 | 0 | - | - | 0 | -
COc1ccc2ccccc2c1C(O)c1nccn1C (stereo unspecified) | 0 | 0 | 0 | 38.0 | 0 | 59.4
SMILES | IEC-6 tox | aSyn UTR inh | APP 5UTR inh | BaF3 parental | KLF5 inh | Ba/F3 V617F tox
CCOc1ccccc1-n1c(=S)sc2c(=O)n(-c3ccccc3)c(=S)[nH]c21 | 0 | 0 | 0 | 0 | 0 | 0
CC(C)CCNC(=O)c1ccc(OC2CCN(S(=O)(=O)N(C)C)CC2)cc1 | 0 | 0 | 0 | 27 | 0 | 0
CCCC1=[N+](CC(=O)c2ccc(C)cc2)CCn2cccc21 | 0 | 0 | 0 | 0 | 0 | 0
CCN(C(=O)C1CC1)C1CCS(=O)(=O)C1 (stereo unspecified) | - | 0 | - | - | - | -
CCO[C@H]1OC(C(=O)Nc2ccccc2)=C[C@@H](c2ccc(C(F)(F)F)cc2)[C@@H]1CCCO | 0 | 0 | 0 | 0 | 0 | 0
Cn1c(SC2=CS(=O)(=O)c3ccccc32)nc2ccccc21 | 0 | 0 | 72 | 65 | 0 | 89
CCOC(=O)c1cnc2c(OC)cccc2c1N1CCN(c2ccccc2OC)CC1 | 0 | 62 | 0 | 0 | 0 | 0
Cc1ccc(C=Nc2ccccc2C(=O)Nc2ccccc2)cc1 | 0 | 0 | 0 | 0 | 0 | 0
Cn1nc(-c2ccccc2)c2ncc(C(F)(F)F)cc21 | 0 | 0 | 0 | 0 | 0 | 0
Cc1ccc2c(c1)S/C(=C/c1ccc[n+](C)c1)N2CCO | 0 | 0 | 0 | 70.9 | 0 | 88.3
COc1cc(/C=C2\COC/C(=C\c3cc(OC)c(OC)c(OC)c3)C2=O)cc(OC)c1OC | 0 | 103 | - | 105 | 0 | 99
